# For some of these results: Measured potencies and affinities stand elsewhere. Records with an inconclusive call do not appear. A number with no mark means an inactive call. The list shows a part of the results. Activity calls are given as the source filed them. Unless noted, the rule behind the calls is not given here.
# Tests used:
# [1] = inhibitors of CMV-promoter luciferase reporter, dose response, counter-screen for Pax8 inhibitor project, cell-based, HEK293, luminescence, dry powder (AID 743020;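 active = signal-lowering compounds whose fitted half-maximal concentration is at or below twice the top tested dose in every run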;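 note: HEK293 cells stably expressing the CMV luciferase reporter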)
# [2] = IGROV1 ovarian cancer cell cytotoxicity, dose response, PAX8 inhibitor project, plate reader, dry powder samples (AID 743043);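 note: more negative means fewer viable cells or more cytotoxicity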
# [3] = NIH:OVCAR-3 ovarian cancer cell cytotoxicity, dose response, PAX8 inhibitor project, plate reader, dry powder samples (AID 743044); details: NIH:OVCAR-3 ovarian cancer cell viability, active compounds read low; at 4.2 µM unless noted
# [4] = IOSE-T80 ovarian epithelial cell cytotoxicity, dose response, cytotoxicity control for PAX8 inhibitor project, plate reader, dry powder samples (AID 743045);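 note: 0% = neutral control median and -100% = positive control median; more negative values mean more cell killing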
# [5] = cytotoxicity in PAX8-dependent RMG-1 cells, dose response, cell-based, cherry-pick (AID 687029;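 active = signal drop whose fitted half-maximal concentration is at most twice the top valid dose, in every test run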;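 note: cells exposed to compound for 96 hours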)
# [6] = non-specific cell cytotoxicity, dose response, cytotoxicity control for PAX8 inhibitor project, plate reader, dry powder samples (AID 743021)
# [7] = DNA binders by acridine orange displacement, dose response, counter-screen for EWS/Fli inhibitor project, biochemical, fluorescence polarization, cherry-pick (AID 720586;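 active = fitted curve reaches a 35% signal fall AC35 below twice the sample's top valid tested dose, actives reach about 48 µM in these data; inactive = the rest, including activity in the rising direction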;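 note: 0% = neutral control median and -100% = 10 µM mitoxantrone control median; lower polarization ratio signals compound binding to DNA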)
# [8] = cytotoxicity in IOSE-T80 ovarian epithelial cells, dose response, selectivity assay for PAX8 inhibitor project, cell-based, cherry-pick (AID 687032;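 active = fitted half-maximal concentration for viability loss no higher than twice the top valid dose, in every repeat run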;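 note: cells exposed to compound for 96 h before reading; 0% = neutral control wells and -100% = 2 µM mitoxantrone kill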)
structure (smiles),measurement,setting,value
CCCCN=C[C@]12CCC(O)CC1(O)CCC1[C@@H]2CC[C@]2(C)[C@H](C3C=CC(=O)O3)CCC12O (stereo partly drawn),outcome,[1],inactive
COc1ccc(-c2ccc([C@@H]3[C@@H](CO)N4CCCCN(C(=O)Cc5ccccc5)C[C@H]34)cc2)cc1,outcome,[1],inactive
same,outcome,[2],inactive
same,max activity,[3],-18.2% [at 35 µM]
same,outcome,[4],inactive
O=c1[nH]c2ccccc2n1C1CCN(C(c2cccs2)c2nnnn2-c2ccc3c(c2)OCCO3)CC1 (stereo not drawn),outcome,[1],inactive
CC(=O)OC(C)(C)/C=C/C(=O)C(C)(O)C1[C@H](O)C[C@@]2(C)C3CC=C4C(CC[C@@H](O)C4(C)C)[C@]3(CO)C(=O)C[C@]12C (stereo partly drawn),outcome,[5],inactive
same,outcome,[1],inactive
same,outcome,[6],inactive
CC1OC(OC2C=C3CCC4C(CCC5(C)C(c6ccc(=O)oc6)CCC45O)C3(C)CC2)C(O)C(OC2OC(CO)C(O)C(O)C2O)C1O (stereo not drawn),outcome,[5],inactive
same,outcome,[6],inactive
CC12CCC(O)CC1CCC1C2CCC2(C)C(C3=CC(=O)OC3)CCC12O (stereo not drawn),outcome,[5],inactive
same,outcome,[6],inactive
COc1ccc(C[C@H]2NC[C@H](O)[C@H]2OC(C)=O)cc1,outcome,[5],inactive
same,outcome,[6],inactive
COC(=O)C1=C(c2ccc(F)cc2OCc2ccccc2)C[C@@H]2CC[C@H]1N2C(=O)NCc1ccc(C(F)(F)F)cc1,outcome,[5],inactive
same,outcome,[6],inactive
Cc1ccc(C(=O)N[C@@H](C)CN2C3=NC[C@@H](Cc4ccccc4)N3C[C@H]2Cc2ccc(O)cc2)cc1Br,outcome,[5],inactive
same,outcome,[1],inactive
same,outcome,[6],inactive
CCC(c1nnnn1Cc1ccccc1)N1CCC(n2c(=O)[nH]c3ccccc32)CC1 (stereo not drawn),outcome,[1],inactive
C[C@]12CC[C@H]3[C@@H](CC[C@]4(O)C[C@@H](O)CC[C@]34C=O)[C@@]1(O)CC[C@@H]2C1=CC(=O)OC1,outcome,[6],inactive
CCC(C)C1NC(=O)C(NC(=O)C(CC(C)C)N(C)C(=O)C2CCCN2C(=O)C(C)O)C(C)OC(=O)C(Cc2ccc(OC)cc2)N(C)C(=O)C2CCCN2C(=O)C(CC(C)C)NC(=O)[C@H](C)C(=O)[C@H](C(C)C)OC(=O)CC1O (stereo partly drawn),outcome,[5],inactive
same,outcome,[1],inactive
same,outcome,[6],inactive
N#Cc1ccc2nc(-c3ccc(CN4CCC(n5c(=O)[nH]c6ccccc65)CC4)cc3)c(-c3ccccc3)nc2c1,outcome,[5],inactive
same,outcome,[6],inactive
C[C@@H]1O[C@@H](O[C@@H]2C=C3CC[C@@H]4C(CC[C@]5(C)[C@@H](c6ccc(=O)oc6)CC[C@]45O)[C@@]3(C)CC2)[C@H](O)[C@H](O)[C@H]1O (stereo partly drawn),outcome,[6],inactive
C[C@]12CCC3C(CCC4=CC(O)CC[C@@]43/C=N/O)C1(O)CCC2C1=CC(=O)OC1 (stereo partly drawn),outcome,[1],inactive
O=C1NC(=O)N(CCc2ccc(F)cc2)C(=O)/C1=C/C=C/c1ccccc1,outcome,[7],inactive
O=C(Cc1ccccn1)N1CCCCN2[C@@H](CO)[C@@H](c3ccc(-c4ccc(F)cc4)cc3)[C@@H]2C1,outcome,[8],inactive
same,outcome,[1],inactive
same,outcome,[6],inactive
same,outcome,[2],inactive
same,max activity,[3],9.98%
same,outcome,[4],inactive
C[C@]12CC[C@H](O)C[C@H]1CC[C@@H]1C2CC[C@]2(C)[C@@H](C3=CC(=O)OC3)[C@@H](O)C[C@]12O (stereo partly drawn),outcome,[7],inactive
N#CC(C#N)=NNc1ccc(-n2ccc(C(F)(F)F)n2)cc1,outcome,[5],inactive
same,outcome,[6],inactive
CC(=O)OC1CC(OC2C(O)CC(OC3C(O)CC(OC4CCC5(C)C(CCC6C5CC(O)C5(C)C(C7=CC(=O)OC7)CCC65O)C4)OC3C)OC2C)OC(C)C1OC1OC(CO)C(O)C(O)C1O (stereo not drawn),outcome,[5],inactive
same,outcome,[6],inactive
CN(C)CC(C(=O)Cc1ccccc1)c1ccccc1 (stereo not drawn),outcome,[5],inactive
same,outcome,[1],inactive
same,outcome,[6],inactive
CC(C)(O)/C=C/C(=O)C(C)(O)C1C(O)CC2(C)C3CC=C4C(C=C(O)C(=O)C4(C)C)C3(C)C(=O)CC12C (stereo not drawn),outcome,[8],inactive
same,outcome,[6],inactive
CC(N)C(=O)NC1C2C(=C(O)CC(O)C2O)C(=O)OC1(C)C(Cl)Cl (stereo not drawn),outcome,[5],inactive
same,outcome,[6],inactive
CC1CC(C)(O)CC(C(O)CC2CC(=O)NC(=O)C2)C1=O (stereo not drawn),outcome,[1],inactive
same,outcome,[6],inactive
COC1=C(C)C(=O)C2=C(C1=O)C(CO)N1C(C#N)C3CC4C(C1C2N1CCOC41)N3C (stereo not drawn),outcome,[5],inactive
same,outcome,[6],inactive
C=Cc1cc(OC)c2c(c1)c(=O)oc1c2cc(OC)c2c(O)ccc(C3OC(C)C(O)C(C)(O)C3O)c21 (stereo not drawn),outcome,[5],inactive
same,outcome,[6],inactive
CCCCCCCCCCCCn1ccc(=N)cc1,outcome,[5],inactive
same,outcome,[6],inactive
CCC(C)(O)C(=O)OC1C(=O)OC2CC3C(C)=CC(=O)C(O)C3(C)C3C4(O)OCC23C1C(C)C4O (stereo not drawn),outcome,[1],inactive
same,outcome,[6],inactive

# Reference: PubChem BioAssay
